In all, about 13,000 compounds went through this assay and about 3,200 (25%) showed an effect of 50% or more. The list shows a part of the results.
Test system: P. falciparum stage V gametocytes
Design: BacTiter-Glo ATP luminescence viability of purified stage V gametocytes in 384-well plates, per cent inhibition versus DMSO
Conditions: 48 h, 5 µM; inhibitor

SMILES | % Inhibition
CCc1ccc(CN2CCC(C(=O)Nc3ccc(-c4nc5ccccc5[nH]4)cc3)CC2)o1 [TCMDC-124686] | -27.59%
CCc1cc(I)c2c(c1)C(NCCCNc1cc(=O)c3ccccc3[nH]1)CCN2 (centres unmarked) [TCMDC-140023] | -10.14%
N#CCCN1CCN(Cc2ccc(-c3cccc(-c4nc5ccc(F)cc5[nH]4)c3)cc2)CC1 [TCMDC-133845] | 7.403%
CCc1cc(NC2CCN(C)CC2)nc(Nc2cccc(OC)c2)n1 [TCMDC-134002] | 40.04%
O=C(CSc1nc2ccc([N+](=O)[O-])cc2s1)Nc1ccccc1-c1ccccc1 [TCMDC-124341] | 43.04%
Cc1ccc(NC(=O)NCCCCCN2CCC(c3c[nH]c4ccccc34)CC2)cc1I [TCMDC-139200] | 66.97%
O=C(O)C(F)(F)F.c1cc(-c2ccc(CNCCCN3CCOCC3)cc2)cc(-c2nc3ccccc3[nH]2)c1 [TCMDC-132548] | 54.17%
CC(C)c1ccc(NC(=O)N2CCc3ccc(OCCN(C(C)C)C(C)C)cc32)c(Br)c1 [TCMDC-140252] | 63.96%
O=C(/C=C/c1ccc(Cl)c(Cl)c1)NCCCCCN1CCCC(C(=O)Nc2cccc(Cl)c2)C1 (stereo not drawn) [TCMDC-136122] | -10.14%
Cc1cccc(-n2c(Nc3ccc(C)c(Cl)c3)nc3ccc(S(=O)(=O)NC(C)C(C)C)cc32)c1 (stereo not drawn) [TCMDC-136234] | -15.02%
COc1ccc(C=CC(=O)NC2CCC(CN3CCC(c4c[nH]c5ccccc45)CC3)CC2)cc1OC (stereo not drawn) [TCMDC-139932] | 100.6%
O=C(/C=C/c1ccc(Cl)c(Cl)c1)NCCCCCN1C2CCC1CC(c1c[nH]c3ccccc13)C2 (stereo not drawn) [TCMDC-139239] | -9.344%
Cc1[nH]c2ccc(C#N)cc2c(=O)c1Br [TCMDC-135219] | 27.39%
CC1CCCC(NC(=O)CCOc2ccccc2)C1 (stereo not drawn) [TCMDC-139363] | 13.69%
COc1ccc(CNCc2ccsc2)cc1-c1ccc(S(=O)(=O)NCCN2CCCC2)s1 [TCMDC-132298] | 91.71%
CSc1ccccc1NC(=S)NC1CCN(CCCCCNC(=O)/C=C/c2ccc(Cl)c(Cl)c2)CC1 [TCMDC-139391] | 14.69%
Cc1nc2ccc3ccc(CNc4ccc5c(c4)CN([C@H](CCC(=O)O)C(=O)O)C5=O)cc3c2c(=O)[nH]1 [TCMDC-138033] | 21.85%
COc1ccccc1CNC(=O)c1cc(Br)cc(N2CCN(c3ccncc3)CC2)c1 [TCMDC-135151] | 104.3%
CC[C@H](NC(=O)c1c(CC2CCN(CC(C)=O)CC2)c(-c2ccccc2)nc2ccccc12)c1ccccc1 [TCMDC-141946] | 44.22%
Fc1cc(Cl)ccc1Nc1ccnc2cc(-c3ccc(CN4CCCCC4)o3)ccc12 [TCMDC-138396] | 9.087%
Cc1cc(NC(=O)c2cccs2)ccc1OC1CCN(Cc2ccccc2)CC1 [TCMDC-133988] | 37.37%
Cc1cccc2nc(-c3ccc(-c4ccc(NC(=O)NC5CC5c5ccccc5)cc4)cc3)[nH]c12 (centres unmarked) [TCMDC-133255] | -29.85%

SMILES | % Inhibition
CC1CN(Cc2csc(Nc3ccccc3)n2)CC(C)O1 (centres unmarked) [TCMDC-125078] | 46.05%
Cc1ccc(S(=O)(=O)n2cc(-c3ccnc(N)c3)c3cc(Br)cnc32)cc1 [TCMDC-134306] | -5.282%
Cc1cc(-c2ccc3c(c2)CCN(CCC2CCC(NC(=O)/C=C/c4cccc(F)c4)CC2)CC3)on1 (centres unmarked) [TCMDC-139973] | -71.57%
CCCN1CCN(c2ccc(NS(=O)(=O)c3ccc(C(=O)Nc4ccc(Cl)cc4)cc3)cc2)CC1 [TCMDC-136351] | 71.9%
COc1ccccc1CCNc1nc(C)cc(N[C@@H](CC(C)C)C(=O)NCc2cccs2)n1 [TCMDC-134806] | 64.45%
COc1ccc(O)c(C(=O)c2cc(C(=O)NC3CCCCC3)c(=O)n(C3CCCCC3)c2)c1 [TCMDC-124510] | 4.971%
OC(CNc1ccnc(Nc2ccc(Cl)cc2)n1)c1ccccc1C(F)(F)F (stereo not drawn) [TCMDC-136579] | 19.1%
Cc1cccc(N2C(N)=NC(N)=NC2(C)C)c1C [TCMDC-137926] | 11.29%
CCn1ccc2c3c(N)nc(N)nc3ccc21 [TCMDC-139864] | 0.4857%
O=C(Nc1ccc(Cl)cc1)N[C@H]1CCN(CCCCCNC(=O)C2CC2c2ccc(Cl)c(Cl)c2)C1 (some centres unmarked) [TCMDC-136262] | 1.23%
O=C(O)C(F)(F)F.OCCN1CCN(Cc2ccc(-c3ccc(-c4nc5ccccc5[nH]4)cc3)cc2)CC1 [TCMDC-133025] | -7.938%
O=C(Nc1cccc(CN2CCN(Cc3ccc(O)cc3)CC2)c1)c1ccc(-c2ccccc2)cc1 [TCMDC-141886] | 12.46%
Cc1cccc2[nH]c(-c3cccc(-c4cccc(NC(=O)Nc5ccc(F)c(F)c5F)c4)c3)nc12 [TCMDC-133227] | -33.06%
COc1ccc(-c2cnc3[nH]cc(-c4ccncc4)c3c2)cc1OC [TCMDC-135853] | 140.3%
Cc1ccc2[nH]c3c(NCCN(C)C)ncnc3c2c1 [TCMDC-124581] | -20.4%
COc1cc(Cc2cnc(N)nc2N)cc(OC)c1OCCNC(=O)[C@@H](N)CCC(=O)O [TCMDC-137685] | -2.761%
Cc1cccn2c(=O)c3cc(C(=O)NCc4cccnc4)c(=N)n(CCc4ccccc4)c3nc12 [TCMDC-125663] | 86.68%
NC(N)=NC(=O)Nc1ccc([N+](=O)[O-])c(Cl)c1 [TCMDC-137468] | -7.379%
CN(C)C(=S)NN=Cc1cccc(O)c1O [TCMDC-137879] | 23.09%
Cc1cc(NC(=O)Nc2ccc(C#N)cc2)c2ccccc2n1 [TCMDC-138956] | 16.86%
COc1ccc([N+](=O)[O-])cc1N(Cc1ccccc1-c1ccccc1)S(=O)(=O)c1ccc(C(F)(F)F)cc1 [TCMDC-141595] | -1.284%
CCOC(=O)c1cn(CC)c2cc(N3CCCCCC3)c(F)cc2c1=O [TCMDC-124160] | 58.45%

SMILES | % Inhibition
O=C(Nc1cc(Oc2ccc(O)cc2)cc([N+](=O)[O-])c1)c1cc(-c2ccc(F)cc2)no1 [TCMDC-125444] | -44.25%
COc1ccc(Br)cc1C1Nc2ccc3ccccc3c2C2=C1C(=O)CC(c1ccccc1)C2 (stereo not drawn) [TCMDC-125675] | 55.64%
COC(=O)C(NC(=O)NC1CCN(c2ccnc(Nc3ccc(F)cc3)n2)C1)c1ccccc1 (centres unmarked) [TCMDC-133595] | 4.499%
CCN(CC)CCCN(C(=O)Nc1cc(F)cc(F)c1)c1nc(-c2ccc(F)cc2)cs1 [TCMDC-136665] | -54.99%
c1ccc2[nH]c(Nc3ccc(Nc4nc5ccccc5[nH]4)cc3)nc2c1 [TCMDC-131951] | -2.479%
CC(NC(=O)c1ccc(O)c(-c2ccc(Cl)c(Cl)c2)c1)C(=O)NCCN1CCOCC1 (centres unmarked) [TCMDC-140849] | 3.738%
O=S(=O)(c1cc(Cl)ccc1Cl)N1CCCCC(c2ccc(C(F)(F)F)cc2)=N1 [TCMDC-134538] | -6.074%
O=C(Nc1ccsc1)Nc1cccc(-c2cccc(-c3nc4ccc(C(F)(F)F)cc4[nH]3)c2)c1 [TCMDC-133214] | -52.37%
CN1CC[C@@H](Oc2cc(CNC(=O)c3ccc(-c4ccc(Cl)cc4)s3)ccc2C(F)(F)F)C1 [TCMDC-136151] | -38.31%
Cc1cc(N2CCN(C)CC2)nc2ccc(NC(=O)c3cccc(N(C)C)c3)cc12 [TCMDC-124449] | 4.693%
Cc1nnsc1C(=O)Nc1cccc(-c2ccc(-c3nc4ccc(F)cc4[nH]3)cc2)c1 [TCMDC-137082] | 79.62%
Nc1ncc(-c2cn[nH]c2)cc1-c1nc2ccc(Cl)cc2[nH]1 [TCMDC-133560] | -7.229%
CN1CCN(CCCSc2ccc3c(c2)ncn3-c2cc(OCc3ccccc3C(F)(F)F)c(C(N)=O)s2)CC1 [TCMDC-135408] | 12.22%
COc1cc(N)c(Cl)cc1C(=O)NCC1CCN(c2nc(C)cc(C)n2)CC1 [TCMDC-124850] | 17.19%
CN(CCO)Cc1ccc(-c2ccc(NS(=O)(=O)c3cccc4cccnc34)cc2)cc1 [TCMDC-136473] | -2.439%
C=CC[C@H](C[C@H](O)[C@H](Cc1ccccc1)NC(=O)c1nn(-c2ccccc2)nc1C)C(=O)NC1CCCCC1 [TCMDC-141422] | -47.48%
O=S(=O)(NCCN1CCCC1)c1cccc(-c2cccc(CNCc3ccc(F)cc3)c2)c1 [TCMDC-132276] | 98.39%
N=C(N)Nc1ccc(Cc2ccc(NC(=N)N)cc2)cc1 [TCMDC-137917] | -14.93%
CC(=O)Nc1ccc(C(=O)Nc2cccc(-c3cccc(-c4nc5c(C)cccc5[nH]4)c3)c2)cn1 [TCMDC-136830] | -4.811%
FC(F)(F)c1ccc2[nH]c(-c3ccc(-c4cccc(CNCCN5CCNCC5)c4)cc3)nc2c1 [TCMDC-132864] | 103.8%
COc1cc(-c2cc3cc(Cl)c(Cl)cc3[nH]2)ccc1C(=O)NCCC1CCCN1C (stereo not drawn) [TCMDC-141287] | -25.11%

Source: PMC4552634, “A New Set of Chemical Starting Points with Plasmodium falciparum Transmission-Blocking Potential for Antimalarial Drug Discovery” (PLoS ONE, 2015)
